Only some compounds are listed: those with a hit (about 16% of all), similar ones and a draw of the others.
DT40 TDP1 no CPT: qHTS for Inhibitors of human tyrosyl-DNA phosphodiesterase 1 (TDP1): qHTS in cells in absence of CPT. DT40 Tdp1-/- hTDP1 cells, no CPT, ATP luminescence, 48 h. Potency, µM (highest dose often 46.2 µM), hits mostly inhibitors. 420,000 compounds, 15% hits; note: nearly all actives have a fitted effect of over 55% in size
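Camptothecin absent (DMSO only). Human TDP1-complemented DT40 knockout cells, 400 cells/well, 37 °C for minimum 48 hr; ATP measured via CellTiter-Glo, 30 min dark incubation, luminescence.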
TDP1 cell CPT: qHTS for Inhibitors of human tyrosyl-DNA phosphodiesterase 1 (TDP1): qHTS in cells in presence of CPT; 420,000 compounds, 12% hits; Potency, µM (doses to about 46.2 µM), actives largely listed as inhibitors; chicken DT40 Tdp1-/-;hTDP1 cells + 20 nM CPT, ATP luminescence, 48 h; AID 686979, 2013; note: nearly all actives have a fitted effect of over 55% in size
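Chicken DT40 Tdp1-/- cells stably complemented with human TDP1 were seeded at 400 cells/well in medium containing 20 nM camptothecin, exposed to pin-transferred compounds, and grown at 37 °C for at least 48 hr. Viability was read as ATP luminescence.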
uPA surface inh: qHTS for Inhibitors of Cell Surface uPA Generation; AID 540303, 2011; 330,000 compounds, 0.31% hits; Potency, µM (doses to about 38.3 µM), hits mostly inhibitors; cell surface uPA generation assay, qHTS; active = well fitted inhibition curve with a large enough effect; inconclusive = small, poorly fitted or top-dose-only effect; inactive = no such curve, though single readings can be large or run the other way; tested in mouse RAW 264.7 cells; note: nearly all actives have a fitted effect of over 55% in size
TDP1 inh: qHTS Assay for Inhibitors of Tyrosyl-DNA Phosphodiesterase (TDP1); 350,000 compounds, 0.28% hits; Potency, µM (doses to about 130 µM), hits mostly inhibitors; recombinant TDP1, AlphaScreen DNA substrate cleavage; AID 485290, 2010; Tyrosyl-DNA phosphodiesterase 1 (Homo sapiens), Q9NUW8; note: nearly all actives have a fitted effect of over 40% in size
Target sequence (Q9NUW8 whole entry, looked up): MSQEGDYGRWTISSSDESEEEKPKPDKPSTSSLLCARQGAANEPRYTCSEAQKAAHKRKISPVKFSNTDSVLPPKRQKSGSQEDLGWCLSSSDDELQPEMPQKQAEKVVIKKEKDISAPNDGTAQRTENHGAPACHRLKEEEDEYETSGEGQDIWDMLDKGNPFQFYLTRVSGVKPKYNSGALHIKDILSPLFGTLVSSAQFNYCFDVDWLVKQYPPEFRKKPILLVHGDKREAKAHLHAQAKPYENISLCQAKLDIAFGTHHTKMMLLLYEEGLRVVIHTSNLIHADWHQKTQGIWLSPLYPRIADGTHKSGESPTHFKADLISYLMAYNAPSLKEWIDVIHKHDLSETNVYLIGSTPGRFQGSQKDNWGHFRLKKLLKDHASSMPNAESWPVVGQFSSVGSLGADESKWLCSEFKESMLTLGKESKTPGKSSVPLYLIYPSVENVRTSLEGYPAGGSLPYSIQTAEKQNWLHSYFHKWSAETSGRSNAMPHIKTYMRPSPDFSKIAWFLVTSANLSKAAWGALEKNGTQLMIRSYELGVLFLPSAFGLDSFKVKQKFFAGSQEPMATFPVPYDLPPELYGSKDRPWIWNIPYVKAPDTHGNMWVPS
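Steps: enzyme plus compound, 15 min RT; add biotin/phosphotyrosine-FITC oligonucleotide (15 nM final), react 5 min; add donor/acceptor beads (10 ug/ml final), 10 min; read AlphaScreen. Tdp1 at 1 nM final.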
miR-21 act: qHTS Assay for Modulators of miRNAs and/orActivators of miR-21. Potency, µM (titrated, usually from 38.3 µM), usual class: activators. 340,000 tested, under 10 active. HeLa miR-21 FLuc reporter, luciferase, 48 h;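 note: miR-21 action dims this reporter so a rising signal means less miR-21 action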
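Using DMEM plus 10% FBS, HeLa miR-21-FLuc cells are incubated with test compounds (final up to about 40uM) for 48 hours; firefly luciferase signal is then imaged following reagent-mediated lysis.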
Each line names hits and unclear results; the compound was inactive in the other large screens. Unless noted, calls come from the whole dose curve; as a rule, active = well fitted curve in the direction sought with a large enough effect; inconclusive = small, poorly fitted or top-dose-only effect, or another doubt; inactive = no such curve, though single readings can be large; an effect the other way counts as inactive or inconclusive.

Cc1cc(Cl)c(OCCOCCN2CCCC(C)C2)c(Br)c1 (stereo not drawn)	DT40 TDP1 no CPT 16µM, TDP1 cell CPT 29µM
O=[N+]([O-])c1ccccc1N=Nc1c(O)[nH]c2ccc(F)cc12	none (no result: TDP1 inh, miR-21 act)
O=C(NCC(=O)N1CCN(c2ccccc2O)CC1)C1CCCCC1	DT40 TDP1 no CPT inconclusive, TDP1 cell CPT 3.66µM (no result: miR-21 act)
CCc1ccc(Nc2n[n+](-c3ccccc3)c(/C=C/c3ccccc3)s2)cc1	none (no result: DT40 TDP1 no CPT, TDP1 cell CPT, uPA surface inh, TDP1 inh)
Cc1ccc(-c2[nH]ncc2/C=N/n2c(COc3ccccc3C)nc3ccccc3c2=O)cc1	DT40 TDP1 no CPT 16.4µM, TDP1 cell CPT 20.6µM
COC(=O)C1=CNC=C(C(=O)OC)C1c1ccc(C(=O)OC)cc1	none
Cc1ccc(N2CC(C(=O)Nc3nnc(C(C)C)s3)CC2=O)cc1 (stereo not drawn)	none
COC(=O)C1=C(C(=O)OC)[C@@H]2N(C)c3ccc(OC)cc3[C@@]23C[C@@H](C(=O)OC)N(C(=O)c2ccc(Br)cc2)C3=N1	DT40 TDP1 no CPT 26µM, TDP1 cell CPT inconclusive, uPA surface inh inconclusive
Cc1ccc(S(=O)(=O)N2CCCC(C(=O)NCc3ccco3)C2)cc1Cl (stereo not drawn)	DT40 TDP1 no CPT inconclusive, TDP1 cell CPT inconclusive
Cc1cc(-c2ccccc2)nc(N/N=C/c2cccnc2)n1	none
OCCC1CN(Cc2cnc(-c3cccc4ccccc34)nc2)CCN1C1CCCCC1 (stereo not drawn)	DT40 TDP1 no CPT 18.4µM, TDP1 cell CPT 23.1µM
O=C(CSc1nnc(-c2ccco2)o1)NC1CCCCCC1	none
Cc1cc(C)cc(NC(=O)C2CCCN2/C=C/C(=O)C(F)(F)F)c1 (stereo not drawn)	none
O=[N+]([O-])c1ccc(-c2nc(Nc3cccc(O)c3)c3ccccc3n2)cc1	DT40 TDP1 no CPT 4.1µM, TDP1 cell CPT 16µM, miR-21 act inconclusive (no result: TDP1 inh)
COc1cccc(-c2nccc(NCCc3c[nH]c4ccc(OC)cc34)n2)c1	DT40 TDP1 no CPT inconclusive, TDP1 cell CPT 13µM (no result: uPA surface inh, TDP1 inh, miR-21 act)
Cc1cc(NC(=O)CSc2nc3ccccc3c(=O)n2C(C)c2ccccc2)no1 (stereo not drawn)	DT40 TDP1 no CPT inconclusive, TDP1 cell CPT inconclusive
O=S(=O)(NCc1ccccc1)c1cccc2nonc12	none (no result: uPA surface inh)
O=C(NCCC1=CCCCC1)C(=O)NCC(c1ccco1)N1CCN(c2ccccc2)CC1 (stereo not drawn)	DT40 TDP1 no CPT 9.2µM, TDP1 cell CPT 11.6µM
CC1CCC(NCC(=O)Nc2cccc(S(N)(=O)=O)c2)CC1 (stereo not drawn)	none (no result: TDP1 inh)
COc1ccc(C(=O)C2CCCN(C/C=C/c3ccccc3OC)C2)c(OC)c1 (stereo not drawn)	DT40 TDP1 no CPT 2.6µM, TDP1 cell CPT 21µM (no result: TDP1 inh)
C/C(=N\NC(=O)C1CC1c1ccccc1)c1cccc([N+](=O)[O-])c1 (stereo not drawn)	DT40 TDP1 no CPT inconclusive, TDP1 cell CPT inconclusive
CCN(Cc1ccccc1)S(=O)(=O)c1c(C)[nH]c(C)c1C(=O)N1CCCCC1	none
COc1ccc2[nH]cc(CCNc3ccnc(-c4ccccc4C)n3)c2c1	DT40 TDP1 no CPT inconclusive, TDP1 cell CPT 20.6µM (no result: uPA surface inh, TDP1 inh, miR-21 act)
CCn1c2c(c3cc(Br)ccc31)CCC/C2=N\O	DT40 TDP1 no CPT inconclusive (no result: uPA surface inh)
Cc1ccc(C(=O)OC(C)C(=O)NC2CCCCC2)cc1S(=O)(=O)N1CCCCC1 (stereo not drawn)	DT40 TDP1 no CPT inconclusive, TDP1 cell CPT inconclusive (no result: miR-21 act)
Cc1ccc(C(=O)O)cc1-c1ccc(/C=C2\SC(=O)N(CC(=O)Nc3ccccc3)C2=O)o1	DT40 TDP1 no CPT inconclusive, TDP1 inh 40µM
Cc1ccc(NC(=O)CN2C(=O)CCc3cc(S(=O)(=O)N4CCCCC4)ccc32)cc1C	DT40 TDP1 no CPT 21µM, TDP1 cell CPT inconclusive (no result: uPA surface inh)
O=C(NC1CCCCC1)C1c2ccccc2OCC(=O)N1CCc1c[nH]c2ccccc12 (stereo not drawn)	DT40 TDP1 no CPT 26µM (no result: uPA surface inh, TDP1 inh, miR-21 act)
CC1(C)CC2(CC(c3ccccc3)Oc3cc(O)ccc32)NC(=S)N1 (stereo not drawn)	DT40 TDP1 no CPT 21µM, TDP1 cell CPT 21µM
COc1cc(OC)cc(C(=O)NC(C)CCc2ccccc2)c1 (stereo not drawn)	DT40 TDP1 no CPT inconclusive, TDP1 cell CPT inconclusive (no result: TDP1 inh)

Screening data as filed in PubChem BioAssay.
